Experimental data as given in PubChem BioAssay (NCI).
Compounds without any hit were thinned out: in the full panel of roughly 79,000, 15% have a hit. Activity calls are given as the source filed them. No stated cut-off is given here; in the data, active means growth inhibition above about 70%; inactive means the rest.

What was measured:
[1] = NCI Yeast Anticancer Drug Screen. Data for the rad50 strain (AID 155);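 further: 0% = growth of vehicle-only cultures of the same strain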; settings: S. cerevisiae rad50 strain growth inhibition; at 50.0 µM; hits give high values
Outline: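 Readout: growth inhibition relative to vehicle-treated cultures. Compound exposure was carried out in a genetically defined yeast strain deficient in DNA damage repair.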

[2] = NCI Yeast Anticancer Drug Screen. Data for the mec2-1 strain (AID 157); settings: S. cerevisiae mec2-1 strain, at 50.0 µM, hits give high values
Outline: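 Growth inhibition is read against vehicle-treated controls after compound exposure of the mec2-1 yeast strain, which is defective in DNA damage repair or cell cycle control.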

[3] = NCI Yeast Anticancer Drug Screen. Data for the sgs1 mgt1 strain (AID 161);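 further: 0% = growth of cultures given vehicle only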; settings: S. cerevisiae sgs1 mgt1 strain, at 50.0 µM, hits give high values
Outline: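 Yeast cells carrying a defined DNA-repair defect were exposed to test compounds. Growth inhibition was measured relative to vehicle-treated controls.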

[4] = NCI Yeast Anticancer Drug Screen. Data for the cln2 rad14 strain (AID 165);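 further: 0% = growth equal to vehicle treated cultures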; settings: S. cerevisiae cln2 rad14 strain, at 50.0 µM, hits give high values
Outline: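 Growth inhibition, relative to vehicle-treated controls, is the read-out. The test organism is a yeast strain with defined genetic alterations, cln2 rad14.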

[5] = NCI Yeast Anticancer Drug Screen. Data for the bub3 strain (AID 167); settings: S. cerevisiae bub3 mutant strain, at 50.0 µM, hits give high values
Outline: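 Readout: yeast growth inhibition, expressed relative to vehicle-only wells. The test organism is a mutant strain from a panel with lesions in DNA repair or checkpoint genes.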

[6] = NCI Yeast Anticancer Drug Screen. Data for the mlh1 rad18 strain (AID 175); settings: S. cerevisiae mlh1 rad18 strain growth inhibition; at 50.0 µM; hits give high values
Outline: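 Cells of a genetically altered yeast strain, deficient in DNA damage repair, were treated with compound. Their growth was then compared with that of vehicle-treated cultures to give inhibition.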

Measured: growth inhibition

CCCCCCCNC(c1ccccc1)C(O)c1ccccc1 (stereo unspecified)
inactive: [1] 8.4% | [2] 10.4% | [3] 12.1% | [4] -40.2% | [5] 1.55% | [6] -3.05%

NC(=O)CI
inactive: [1] 30.8% | [2] 27.1% | [3] 38.1% | [4] 13.8% | [5] 18.5% | [6] 17.1%

CCCCC1(CCC)C(=O)NC(=O)NC1=O
inactive: [1] 9.8% | [2] 9.5% | [3] 1% | [4] 13.7% | [5] 1% | [6] 15.8%

Cc1nc2ccccc2c(=O)n1-c1ccccc1Cl
inactive: [1] 7.15% | [2] -4.65% | [3] -6.75% | [4] 12.9% | [5] 15.9% | [6] 9.8%

O=C1C(NCC(O)CO)=C(N2CC2)C(=O)C(NCC(O)CO)=C1N1CC1 (stereo unspecified)
inactive: [1] -0.05% | [2] 7% | [3] 1.15% | [4] 4.55% | [5] 8.8% | [6] 25.6%

CCOP(N)(=O)SC (stereo unspecified)
inactive: [1] -11.1% | [2] 8% | [3] -11.8% | [4] -12.8% | [5] -7.45% | [6] 23.6%

CC1(C(=O)O)OC1c1ccccc1 (stereo unspecified)
inactive: [1] 4.2% | [2] 1.2% | [3] 6.85% | [4] -11.7% | [5] 10.2% | [6] -7.7%

CN(C)P1(=O)OCC(C(C)(C)C)CN1c1ccccc1 (stereo unspecified)
inactive: [1] -6.6% | [2] 2.95% | [3] -2.8% | [4] -22.2% | [5] -12.9% | [6] -14.3%

OC1(C#[C][Hg][C]#CC2(O)CCCCC2)CCCCC1
active: [1] 95.2% | [2] 89.5% | [3] 90.7% | [4] 97.3% | [5] 97.4% | [6] 95.4%

CC(=O)NC(CS)C(=O)[O-].CC(=O)NC(CS)C(=O)[O-].N.N.[Pt+4] (stereo unspecified)
inactive: [1] 7.85% | [2] -9.85% | [3] 15.2% | [4] -38.1% | [5] 14.4% | [6] 27.2%

c1cc2c(cc1NC1=NCCO1)CCC2
inactive: [1] 3.65% | [2] 4.65% | [3] 2.75% | [4] -31.6% | [5] 8.6% | [6] -0.65%

CC1CN1P(=O)(N1CCc2ccccc21)N1CC1C (stereo unspecified)
inactive: [1] -21.8% | [2] -7.9% | [3] -5.6% | [4] -24.7% | [5] 5.9% | [6] 0.85%

CC1OCN2CCCCC12 (stereo unspecified)
inactive: [1] -25.9% | [2] -12.7% | [3] -33.4% | [4] -7.85% | [5] -25.1% | [6] -27.1%

Cc1cc(N(CCCl)CCCl)ccc1C1N(Cc2ccc(N(CCCl)CCCl)cc2)CCCN1Cc1ccc(N(CCCl)CCCl)cc1
inactive: [1] 0.8% | [2] 7.8% | [3] -6.2% | [4] -5.1% | [5] -1.35% | [6] 25%

CC(C)(C)NP(=O)(NC(C)(C)C)NC(C)(C)C
inactive: [1] 5.65% | [2] -9.6% | [3] -17.2% | [4] 4.85% | [5] -8.5% | [6] 8.2%

ClCCCN1CCN(CCCl)CC1
inactive: [1] -11.6% | [2] -10.1% | [3] -1.75% | [4] 3.2% | [5] -13.8% | [6] -21.5%

c1ccc(P2(c3ccccc3)=NSN=S=N2)cc1
inactive: [1] -4.75% | [2] -8.7% | [3] -8.65% | [4] -16.6% | [5] 1.35% | [6] -1.45%

Clc1ccc(C(c2ccccc2Cl)C(Cl)(Cl)Cl)cc1 (stereo unspecified)
inactive: [1] -24.6% | [2] -7.8% | [3] 1.8% | [4] -44.6% | [5] 47.5% | [6] 12.2%

[Fe+2].[c-]1[c-][c-][cH-][c-]1.[c-]1[c-][c-][cH-][c-]1.c1cc[c]([Pb]([c]2ccccc2)[c]2ccccc2)cc1
inactive: [1] 66.5% | [4] 65.5%
active: [2] 85% | [3] 83.9% | [5] 78.3% | [6] 87.8%

COc1cc(N=Nc2ccc([N+](=O)[O-])cc2)ccc1N(CCCl)CCCl
inactive: [1] -8.55% | [2] -13.2% | [3] -16.9% | [4] 11.2% | [5] -10.6% | [6] 12.8%

COP(=O)(Cc1ccc(/C=C/C#N)o1)OC
inactive: [1] -12.2% | [2] -3.1% | [3] -38.8% | [4] -22.1% | [5] 18.2% | [6] -10.2%

CC(=N\O)/C(C)=N/O.CC(=N\O)/C(C)=N/O.CC(=N\O)/C(C)=N/O.CC(=N\O)/C(C)=N/O.[Cu].[Cu]
inactive: [1] -7.15% | [2] 12.9% | [3] -22.1% | [4] -8.2% | [5] -13.9% | [6] -4.2%

NC1=Nc2ccccc2Sc2ccccc21
inactive: [1] -19.2% | [2] -38.8% | [3] -44.5% | [4] 2.5% | [5] -23.5% | [6] -33.8%

C(=C\c1cccs1)/CN1CCC2CCC(C2)C1 (stereo unspecified)
inactive: [1] -3.25% | [2] -4.15% | [3] 2.1% | [4] -17.1% | [5] 6.35% | [6] -10.8%

CCN(CC)P(=O)(N1CC1(C)C)N1CC1(C)C (stereo unspecified)
inactive: [1] 1.85% | [2] 0.75% | [3] 1.4% | [4] 2.35% | [5] -4.6% | [6] 1.35%

CC[As](=O)(O)c1ccc(OC)c(I)c1
inactive: [1] 1.75% | [2] -15.3% | [3] 18.3% | [4] -76.5% | [5] 4.35% | [6] 0.75%

CCOC(=O)C(O)(c1ccccc1)c1ccccc1
inactive: [1] 2.05% | [2] -5.95% | [3] 6.85% | [4] 16.8% | [5] -3.35% | [6] 31%

O=C(c1cc(N(CCCl)CCCl)c([N+](=O)[O-])cc1[N+](=O)[O-])N1CCOCC1
inactive: [1] -1.6% | [2] -3.55% | [3] 13.2% | [4] 3.55% | [5] 19.3% | [6] -3.75%

COc1ccccc1OC (tested in a mixture with another compound)
inactive: [1] 22.5% | [2] 16.7% | [3] 26.4% | [4] -17.4% | [5] 14.2% | [6] 16.2%

CC(C)NCCc1c[nH]c2ccccc12
inactive: [1] 3% | [2] -7.15% | [3] 12.4% | [4] -60% | [5] 13.3% | [6] 1.65%

CC1(C)N=C(N)N=C(N)N1c1ccc(CCC(=O)Nc2cccc(S(=O)(=O)F)c2)c(Cl)c1
active: [2] 82.4%
inactive: [1] 57.7% | [3] 68% | [4] -3.05% | [5] -31.9% | [6] 8.05%

C[n+]1ccc2ccccc2c1-c1c2ccccc2cc[n+]1C
inactive: [1] 27.4% | [2] 3.65% | [3] -2.55% | [4] 18.9% | [5] 3% | [6] 6.05%

O=C(O)Cc1ccc(O)c(O)c1.[Pt].c1ccc([PH+](c2ccccc2)c2ccccc2)cc1.c1ccc([PH+](c2ccccc2)c2ccccc2)cc1
inactive: [1] 43.2% | [2] 33.9% | [3] 37.8% | [4] 42.5% | [5] 26.5% | [6] 63.9%

CC(C)CC(NC(=O)CF)C(=O)O (stereo unspecified)
inactive: [1] 3.45% | [2] 0.05% | [3] -4.7% | [4] 1.4% | [5] 4.05% | [6] -3.05%

CCC(CN)c1ccccc1 (stereo unspecified)
inactive: [1] 13.6% | [2] -0.85% | [3] 2.75% | [4] 0.65% | [5] -14.4% | [6] -9.4%

CC[C@@H](C)C(=O)O[C@H]1[C@H](O)[C@H]2[C@@H](CN3C[C@@H](C)CC[C@H]3[C@@]2(C)O)[C@@H]2C[C@]34O[C@@]5(O)[C@@H](OC(=O)[C@](C)(O)[C@@H](C)O)CC[C@@]3(C)[C@@H]5[C@@H](OC(C)=O)[C@@H](OC(C)=O)[C@H]4[C@@]21O
inactive: [1] 8.75% | [2] 6.25% | [3] -23.6% | [4] 12.6% | [5] 4.9% | [6] 25.5%

CC[N+](CC)(CC)CC#CC[N+](CC)(CC)CC
inactive: [1] 5.65% | [2] 5% | [3] 14.3% | [4] 1.45% | [5] 12.8% | [6] 6.1%

N#CC1OC1c1cccnc1 (stereo unspecified)
inactive: [1] 3.9% | [2] -1.45% | [3] -4.45% | [4] 20.6% | [5] 29.3% | [6] -16.1%

O=C(CBr)OCCOC(=O)CBr
inactive: [1] 0.55% | [2] 18.4% | [3] -8.5% | [4] 14.4% | [5] 28.5% | [6] -3.95%

COC(=O)CN(CCCl)P1(=O)OCCCN1CCCl (stereo unspecified)
inactive: [1] -17.4% | [2] -1.1% | [3] -5.5% | [4] 0.2% | [5] 10.3% | [6] -4.8%

CC(=O)c1cn(Cc2ccccc2)c2ccccc12
inactive: [1] 5.75% | [2] -14.2% | [3] -6.7% | [4] -73.5% | [5] -19.6% | [6] -2.9%
